The values below come from PubChem BioAssay (Tox21).

Where “and” joins values, the source holds several entries; their conditions need not be identical. Equal values may be shown once. Records with an inconclusive call do not appear. More than one record can exist for a structure, and the calls need not agree. Calls of active or inactive are those of the source. Unless noted, calls come from the whole dose curve; as a rule, active = well fitted curve in the direction sought with a large enough effect in the repeat runs; inconclusive = weak or mixed curves; inactive = no such curve, though single readings can be large; an effect the other way counts as inactive or inconclusive.

A short description of experiment [1]: qHTS assay to identify small molecule agonists of the peroxisome proliferator-activated receptor delta (PPARd) signaling pathway - cell viability counter screen (AID 743211). Note: nearly all actives have a fitted effect of over 55% in size. Note: potency is the fitted concentration of half-maximal effect. The essentials: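 Viability of GeneBLAzer PPARd UAS-bla HEK293H cells was assessed after 17 h compound incubation at 37C, using CellTiter-Glo reagent added after the reporter read and luminescence recorded 30 min later.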
Background: qHTS replaces the single test concentration by a dilution series.

The nature of experiment [2]: qHTS assay to identify small molecule antagonists of the peroxisome proliferator-activated receptor delta (PPARd) signaling pathway - cell viability counter screen (AID 743213). Note: nearly all actives have a fitted effect of over 50% in size. The gist of the method: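 HEK293H cells with the PPARd UAS-bla reporter, co-treated 17 h at 37 C with compounds and L165041 (300 nM final), were lysed with CellTiter-Glo. Luminescence indicated viable cell content.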

Experiment [3] concerns the target Peroxisome proliferator-activated receptor delta (Homo sapiens) (UniProt Q03181). The experiment in a line: qHTS assay to identify small molecule antagonists of the peroxisome proliferator-activated receptor delta (PPARd) signaling pathway (AID 743215; active = well fitted inhibition curve with a large enough effect in the signal ratio in the repeat runs, not every such curve was filed as active; the % refers to the signal ratio;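 note: cells stimulated with agonist L165041 at 300 nM final during compound exposure; series mostly up to about 62 µM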). The gist of the method: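 Fluorescence from cleaved LiveBLAzer B/G FRET substrate (2 h, room temperature) reports PPARd-driven beta-lactamase in HEK293H UAS-bla cells. Cells had been treated 17 h at 37 C with compound plus 300 nM final L165041.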

Experiment [4] is described as follows: qHTS assay to identify small molecule agonists of the farnesoid-X-receptor (FXR) signaling pathway - cell viability counter screen (AID 743218). Note: nearly all actives have a fitted effect of over 45% in size. Note: potency is the fitted concentration of half-maximal effect. The gist of the method:
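Readout: CellTiter-Glo luminescence, 30 min RT, multiplexed after the FXR-bla FRET reading. HEK 293T FXR-UAS-bla cells received compound 5 h post-plating and were incubated 16 h at 37 C.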

A short description of experiment [5]: qHTS assay to identify small molecule antagonists of the farnesoid-X-receptor (FXR) signaling pathway - cell viability counter screen (AID 743221; active = well fitted cell-killing curve with a large enough effect in the repeat runs, not every such curve was filed as active; note: nearly all actives have a fitted effect of over 50% in size; note: potency is the fitted concentration of half-maximal effect). The gist of the method: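 Quantitative HTS of the Tox21 10K library run in parallel with the beta-lactamase reporter read. HEK 293T cells carrying a UAS-driven bla reporter got compound and 50 uM CDCA (final) for 16 h; ATP-based luminescence followed.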

In experiment [6] the target is Bile acid receptor (Homo sapiens) (UniProt Q96RI1). The experiment in a line: qHTS assay to identify small molecule agonists of the farnesoid-X-receptor (FXR) signaling pathway (AID 743220; active = well fitted activation curve with a large enough effect in the signal ratio in the repeat runs, not every such curve was filed as active; the % refers to the signal ratio). The gist of the method:
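FXR-UAS-bla HEK 293T cells carrying a UAS-driven beta-lactamase reporter were plated for 5 h at 37C/5% CO2, then exposed to DMSO-dissolved Tox21 10K compounds for 16 h at 37C. A LiveBLAzer B/G FRET substrate was loaded for 2 h at room temperature before fluorescence reading.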

For experiment [7], the target named is Vitamin D3 receptor (Homo sapiens) (UniProt P11473). The experiment in a line: qHTS assay to identify small molecule agonists of the vitamin D receptor (VDR) signaling pathway (AID 743222; calls by dose curve). The essentials:
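Following 4 h attachment at 37C, VDR-bla cells (2,000 per well) received DMSO-dissolved compounds or controls. After 16 h incubation, LiveBLAzer B/G FRET substrate was added and fluorescence read 2 h later at room temperature.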

The target is the same in experiment [8]. The experiment in a line: qHTS assay to identify small molecule antagonists of the vitamin D receptor (VDR) signaling pathway (AID 743223; active = well fitted inhibition curve with a large enough effect in the signal ratio in the repeat runs, not every such curve was filed as active; the % refers to the signal ratio). The gist of the method:
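Fluorescence from LiveBLAzer B/G FRET substrate, read after 2 h at room temperature, reflects beta-lactamase reporter activity in VDR-bla cells treated 16 h at 37C with compounds and agonist 1alpha,25-dihydroxyvitamin D3 (3 nM final).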

The target of experiment [9] is Peroxisome proliferator-activated receptor delta (Homo sapiens) (UniProt Q03181). The experiment in a line: qHTS assay to identify small molecule agonists of the peroxisome proliferator-activated receptor delta (PPARd) signaling pathway (AID 743212; calls by dose curve). The essentials:
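Read-out: beta-lactamase FRET fluorescence after 2 h room-temperature incubation with LiveBLAzer B/G substrate. Cells were HEK293H carrying a UAS-bla reporter for PPARd, treated at 37 C with DMSO-dissolved compounds.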

Sequence of Bile acid receptor (Homo sapiens) (Q96RI1 whole entry, looked up): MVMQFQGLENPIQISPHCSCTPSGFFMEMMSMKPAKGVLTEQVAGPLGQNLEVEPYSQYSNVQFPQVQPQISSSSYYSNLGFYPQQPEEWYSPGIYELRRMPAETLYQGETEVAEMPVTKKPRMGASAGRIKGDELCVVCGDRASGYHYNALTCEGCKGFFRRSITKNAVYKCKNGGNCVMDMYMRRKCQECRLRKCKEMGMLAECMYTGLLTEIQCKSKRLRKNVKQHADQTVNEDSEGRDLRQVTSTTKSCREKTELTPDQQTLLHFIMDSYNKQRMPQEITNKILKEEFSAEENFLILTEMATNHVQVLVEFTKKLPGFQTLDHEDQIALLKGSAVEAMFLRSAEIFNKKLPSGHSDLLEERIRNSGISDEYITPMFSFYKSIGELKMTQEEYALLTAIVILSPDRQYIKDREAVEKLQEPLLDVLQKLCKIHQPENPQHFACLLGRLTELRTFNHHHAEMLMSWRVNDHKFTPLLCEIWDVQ
Sequence of Vitamin D3 receptor (Homo sapiens) (P11473 whole entry, looked up): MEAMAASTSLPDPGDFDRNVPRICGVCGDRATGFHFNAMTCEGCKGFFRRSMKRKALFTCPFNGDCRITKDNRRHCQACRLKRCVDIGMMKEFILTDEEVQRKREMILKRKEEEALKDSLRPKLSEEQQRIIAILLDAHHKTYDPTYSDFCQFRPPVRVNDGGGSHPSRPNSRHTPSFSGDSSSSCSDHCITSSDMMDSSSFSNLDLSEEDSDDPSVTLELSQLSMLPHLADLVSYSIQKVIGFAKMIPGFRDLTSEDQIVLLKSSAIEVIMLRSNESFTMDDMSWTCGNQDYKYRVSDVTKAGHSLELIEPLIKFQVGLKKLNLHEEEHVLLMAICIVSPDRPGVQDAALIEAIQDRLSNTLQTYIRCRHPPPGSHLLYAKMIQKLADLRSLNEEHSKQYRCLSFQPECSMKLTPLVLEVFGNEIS
Sequence of Peroxisome proliferator-activated receptor delta (Homo sapiens) (Q03181 whole entry, looked up): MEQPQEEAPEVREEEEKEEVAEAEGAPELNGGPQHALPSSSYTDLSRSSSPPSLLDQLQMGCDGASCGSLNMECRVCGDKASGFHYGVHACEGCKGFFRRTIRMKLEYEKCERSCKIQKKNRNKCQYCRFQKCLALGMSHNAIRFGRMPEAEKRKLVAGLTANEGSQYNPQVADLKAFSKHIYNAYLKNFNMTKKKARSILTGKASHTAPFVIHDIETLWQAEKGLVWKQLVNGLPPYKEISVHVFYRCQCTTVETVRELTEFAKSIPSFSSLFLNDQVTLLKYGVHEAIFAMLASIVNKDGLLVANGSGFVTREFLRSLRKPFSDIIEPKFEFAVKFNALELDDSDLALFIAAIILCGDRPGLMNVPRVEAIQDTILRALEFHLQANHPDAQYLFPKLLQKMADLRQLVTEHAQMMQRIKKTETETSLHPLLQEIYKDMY

For `Oc1c(Br)cc(Br)cc1Br`, the Potency entry in experiment [1], in experiment [4] and in [5] was “inactive” throughout. Besides, the compound was classed as inactive in experiment [2] and in [3].

Consider `Cl[C@H]1OCCO[C@@H]1Cl`, for which the Potency result in [1] and in [4] was “inactive” each time. Also, the outcome in experiment [2], in experiment [3] and in [6] was inactive.

For the compound `Cc1cccc(C)c1NC(=O)CN1CCCC1=O`, the Potency result in [1] and in [4] was “inactive” throughout. In addition, the outcome in experiment [2], in experiment [3] and in [6] was inactive.

For the compound `CCCCC(CC)C(=O)Cl` (stereo unspecified), the Potency result in [1] and in experiment [4] was “inactive” throughout. Moreover, the compound was called inactive in [2], in experiment [3] and in experiment [6].

On to `CC(=O)C1CCOC1=O` (stereo unspecified), for which the Potency result in experiment [1], in [4] and in [5] was “inactive” in each case. Also, the outcome in experiment [2], in experiment [3], in [6], in experiment [7] and in experiment [8] was inactive.

Regarding `OCc1ccco1`, the Potency result in experiment [1] and in experiment [4] was “inactive” throughout. Further, the outcome in [2], in experiment [3], in experiment [6], in [7] and in experiment [8] was inactive.

Regarding `COP(=S)(OC)SCN1C(=O)c2ccccc2C1=O`, the Potency result in experiment [1], in experiment [4] and in [5] was “inactive” each time. The compound was classed as inactive in [2], in [3] and in [6].

For the compound `CC(=O)/C=C/c1ccccc1`, the Potency entry in experiment [1], in experiment [4] and in experiment [5] was “inactive” in each case. Also, the call in experiment [2], in experiment [3], in experiment [7] and in experiment [8] was inactive.

As for `CCOP(=S)(OCC)Oc1cc(C)nc(C(C)C)n1`, the Potency result was “inactive and 54.9 µM (active)” in experiment [1]; “inactive and 49 µM (active)” in experiment [4]; “inactive and 43.6 µM (active)” in experiment [5]. Further, the compound was called inactive in experiment [2] and in [3].

Turning to `OC[C@@H](O)[C@H]1O[C@@H]2O[C@H](C(Cl)(Cl)Cl)O[C@@H]2[C@H]1O`, the Potency result in [1] and in experiment [4] was “inactive” in each case. Further, the result in [2] and in [3] was inactive.

As for `N#Cc1cccc(C#N)c1`, the Potency entry in experiment [1], in [4] and in experiment [5] was “inactive” each time. Besides, the call in [2], in [3], in experiment [7] and in [8] was inactive.

As to `CNC(=O)O/N=C/C(C)(C)S(C)=O` (stereo unspecified), the Potency result in experiment [1], in experiment [4] and in experiment [5] was “inactive” in each case. Besides, the result in experiment [2], in experiment [3], in [6], in experiment [7] and in experiment [8] was inactive.

As to `CSc1nnc(C(C)(C)C)c(=O)n1N`, the Potency entry in [1], in experiment [4] and in experiment [5] was “inactive” each time. Besides, the outcome in experiment [2], in experiment [3], in [6], in [7] and in experiment [8] was inactive.

With `Nc1cccc(Cl)c1`, the Potency result in experiment [1] and in [4] was “inactive” in each case. In addition, the call in experiment [2], in [3], in experiment [6], in experiment [7] and in experiment [8] was inactive.

As for `Cc1ccccc1N`, the Potency result in experiment [1], in [4] and in experiment [5] was “inactive” in each case. Besides, the result in [2] and in [3] was inactive.

Turning to `CNc1cnn(-c2cccc(C(F)(F)F)c2)c(=O)c1Cl`, the Potency result in experiment [1] and in experiment [4] was “inactive” each time. The compound was classed as inactive in [2], in experiment [3], in experiment [6], in experiment [7] and in experiment [8].

As for `O=[N+]([O-])c1ccc(Cl)c(Cl)c1`, the Potency entry in experiment [1] and in experiment [4] was “inactive” each time. For the same compound, the outcome in experiment [2], in experiment [3], in experiment [6], in experiment [7] and in [8] was inactive.

Consider `CN(C)NC(=O)CCC(=O)O`, for which the Potency entry in experiment [1], in experiment [4] and in [5] was “inactive” each time. For the same compound, the compound was classed as inactive in experiment [2], in experiment [3], in experiment [7] and in [8].

With `Cc1cc(O)ccc1Cl`, the Potency result in [1], in [4] and in experiment [5] was “inactive” in each case. The compound was called inactive in experiment [2], in experiment [3], in [6], in [7] and in experiment [8].

`CN(C)C(=O)C(c1ccccc1)c1ccccc1`: the Potency entry in experiment [1], in experiment [4] and in experiment [5] was “inactive” throughout. For the same compound, the call in experiment [9], in experiment [2] and in experiment [7] was inactive.

Turning to `CC12CC1(C)C(=O)N(c1cc(Cl)cc(Cl)c1)C2=O` (stereo unspecified), the Potency result in experiment [1] and in experiment [4] was “inactive” each time. Besides, the compound was called inactive in experiment [9], in [2], in experiment [7] and in experiment [8].

For the compound `O=C(O)Cc1ccccc1`, the Potency result in experiment [1], in experiment [4] and in experiment [5] was “inactive” throughout. Besides, the compound was classed as inactive in experiment [2], in [6], in [7] and in experiment [8].

On to `CC[N+](=O)[O-]`, for which the Potency entry in [1] and in experiment [4] was “inactive” each time. Besides, the call in experiment [2], in experiment [3], in experiment [7] and in [8] was inactive.
